DAX1 inh-1 – NR0B1 (DAX1) inhibition. hit rate 0.99% among 340,000. HEK293 Gal4-DAX1 luciferase reporter, luminescence. P51843. inhibition, % at 6.75 µM;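 active means inhibition above the mean over all tested compounds plus 3 SD, cut at about 4.2% in these data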;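 further: inhibition shows as a rise in luminescence from relieved DAX1 repression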
Target sequence (P51843 207-470 limits assumed): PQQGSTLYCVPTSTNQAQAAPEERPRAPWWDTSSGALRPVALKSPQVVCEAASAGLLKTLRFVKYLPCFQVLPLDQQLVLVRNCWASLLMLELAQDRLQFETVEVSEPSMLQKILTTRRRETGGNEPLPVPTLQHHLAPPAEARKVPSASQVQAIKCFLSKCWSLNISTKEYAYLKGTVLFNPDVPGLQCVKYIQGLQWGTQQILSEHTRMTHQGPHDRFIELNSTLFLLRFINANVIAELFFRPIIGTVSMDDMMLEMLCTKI
ssDAF12 agonist – activates DAF-12 receptor from parasite S. stercoralis. hit rate 1% among 370,000. activation, % at 6.8 µM. HEK293 ssDAF-12/GRIP1 lit1-tk-luc reporter, luminescence; % of 3 µM dafachronic acid response. AID 652126;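 active means activation above the mean over all tested compounds plus 3 SD, cut at about 0.9% in these data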
DAX1 inh-2 – DAX1 (NR0B1) inhibition, primary screen; hit rate 1.1% among 370,000; HEK293T StAR-luciferase reporter, SF-1/DAX-1 repression relief; AID 652010; inhibition, % at 6.8 µM;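 active means inhibition above the mean over all tested compounds plus 3 SD, cut at about 3.6% in these data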;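 further: higher inhibition means more luminescence from relief of DAX-1 repression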
hcDAF12 agonist – H. contortus DAF-12 activation, primary screen; hit rate 1.4% among 370,000; AID 652067; HEK293 hcDAF-12 lit1-tk-luc reporter, luminescence; 0% DMSO, 100% Δ7-dafachronic acid; activation, % at 6.8 µM;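 active means activation above the mean of all tested compounds plus 3 SD, cut at about 5.5% in these data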
hgDAF12 agonist – activates the H. glycines DAF-12 receptor ligand-binding domain. HEK293 GAL4-hgDAF12 UAS-luciferase reporter, agonist luminescence; normalized to butyrate control. activation, % at 6.8 µM. hit rate 1.8% among 370,000. AID 687014;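 active means activation above a cutoff set at the mean of all screened compounds plus 3 SD, cut at about 10% in these data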
SMARCA2 activ – activators of SMARCA2 function; MG213 cells, MMTV-luciferase reporter, dexamethasone, overnight; activation, % at 9.1 µM; hit rate 1% among 370,000; in the data active means activation above about 7.8%
DAX1 inh confirm – confirmation of human DAX1 (NR0B1) inhibitors | shares compounds with DAX1 inh-2 | HEK293T StAR-promoter luciferase reporter, SF-1/DAX-1 repression | inhibition, % at 6.8 µM | hit rate 87% among 2,400;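 active means inhibition above the average of every tested compound plus 3 SD, cut at about 3.8% in these data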;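 further: active compounds raise luminescence by relieving repression of the StAR reporter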
Target sequence (P51843 whole entry, looked up): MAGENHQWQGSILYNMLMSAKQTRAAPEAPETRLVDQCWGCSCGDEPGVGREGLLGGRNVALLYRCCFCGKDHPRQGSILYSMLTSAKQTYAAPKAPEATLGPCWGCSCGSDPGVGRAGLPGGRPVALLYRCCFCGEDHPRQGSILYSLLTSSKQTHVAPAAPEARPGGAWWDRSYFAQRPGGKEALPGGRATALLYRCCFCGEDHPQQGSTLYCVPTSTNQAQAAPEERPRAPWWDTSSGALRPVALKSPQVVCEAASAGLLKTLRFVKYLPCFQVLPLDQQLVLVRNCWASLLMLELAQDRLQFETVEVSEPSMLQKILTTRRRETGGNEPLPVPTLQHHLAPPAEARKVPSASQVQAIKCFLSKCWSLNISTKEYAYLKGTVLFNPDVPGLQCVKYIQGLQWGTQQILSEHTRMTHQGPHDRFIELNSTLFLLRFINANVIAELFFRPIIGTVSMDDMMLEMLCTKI
SF1 AF2mut Luc – counter-screen for DAX1 inhibitors: nonselective inhibitors with SF-1 AF2 mutant; HEK293 StAR-luciferase, luminescence; AID 652136; inhibition, % at 6.8 µM; shares compounds with DAX1 inh-2; hit rate 78% among 2,400;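 active means inhibition above the mean of all tested compounds plus 3 SD, cut at about 3% in these data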
SMARCA2 act conf – SMARCA2 activation, confirmation screen; shares compounds with SMARCA2 activ; MG213 cells, MMTV-luciferase with dexamethasone, luminescence, overnight; MG213 cells expressing E1A, Rb sequestered; DMSO wells 0%, reference activator 100%; activation, % at 9.1 µM; hit rate 30% among 3,500;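 active means activation above its plate's cutoff, the mean activation of tested wells plus 3 SD, cut at about 7.9% in these data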
GAL4-VP16 Luc – activates GAL4-VP16 luciferase, flagging SMARCA2 activator hits | hit rate 41% among 3,500 | HEK293 GAL4-VP16 pG5luc reporter, luciferase luminescence; scaled: DMSO wells 0%, SAHA wells 100% | activation, % at 9.1 µM | shares compounds with SMARCA2 activ;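 active means activation above the solvent-only control well mean plus 3 SD, averaged across control plates, cut at about 5.2% in these data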
LXR ag – counter-screen for hcDAF-12 agonists: agonists of human LXR-beta; shares compounds with hcDAF12 agonist; HEK293 Gal4-LXR tk-luc reporter, luminescence, 24 h; normalized: DMSO 0%, positive control 100%; activation, % at 6.8 µM; 3,400 tested, under 10 active; AID 743027;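 active means mean percent activation of the reporter above a cutoff set as the average over tested compounds plus their standard deviation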
hcDAF12 ag – hcDAF-12 agonism, confirmation assay; hit rate 61% among 3,400; shares compounds with hcDAF12 agonist; HEK293 hcDAF-12 lit1-tk-luc reporter, luminescence; % of Δ7-dafachronic acid response; AID 743032; activation, % at 6.8 µM;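 active means mean activation across triplicate tests above the threshold derived from the earlier primary screen, cut at about 5.5% in these data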
hgDAF12 conf – hgDAF-12 agonism, confirmation assay | shares compounds with hgDAF12 agonist | HEK293 GAL4-hgDAF12 luciferase reporter, agonist mode; percent of butyrate response | AID 743050 | hit rate 80% among 3,300 | activation, % at 6.8 µM;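 active means mean activation over triplicate wells above the hit cutoff derived from the earlier primary screen, cut at about 11% in these data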
LXR ag 2 – activates human LXR-beta, counter-screen for DAF-12 agonists; shares compounds with hgDAF12 agonist; HEK293 Gal4-LXR luciferase reporter, 24 h; activation, % at 6.8 µM; 3,300 tested, under 10 active; AID 743051;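 active means mean activation of the triplicate above a set limit carried over from the primary screen, none filed active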
Of the large screens only hits and unclear results are named; the others gave an inactive call (follow-up assays come after a bar, where shown). A selection: hits, their analogues and other compounds. The true share with any hit is near 4.8%.

CC(C#N)(Cc1ccccc1)Nc1ccccc1 (configuration not stated)	DAX1 inh-2 5.0, hcDAF12 agonist 6.5, hgDAF12 agonist 14, SMARCA2 activ 10 | DAX1 inh confirm inactive | SF1 AF2mut Luc inactive | SMARCA2 act conf inactive | GAL4-VP16 Luc inactive | hgDAF12 conf inactive | LXR ag 2 inactive
Cc1nc2ccc(-c3nc4ccccc4o3)cc2[nH]1	DAX1 inh-2 5.2, hgDAF12 agonist 20, SMARCA2 activ 9.0 | DAX1 inh confirm 15 | SF1 AF2mut Luc 8.8 | SMARCA2 act conf inactive | GAL4-VP16 Luc 13 | hgDAF12 conf 22 | LXR ag 2 inactive
COc1ccc(C(=O)Nc2cccc(OC)c2)cc1	ssDAF12 agonist 1.0, DAX1 inh-2 5.4, hgDAF12 agonist 16.0 | DAX1 inh confirm 14.0 | SF1 AF2mut Luc inactive | hgDAF12 conf 15.7 | LXR ag 2 inactive
NC(=O)c1ncn([C@@H]2O[C@H](C(=O)N3CCN(Cc4ccccn4)CC3)[C@@H](O)[C@H]2O)n1	none (no result: DAX1 inh-1)
Cc1cc([N+](=O)[O-])ccc1NC(=O)c1csc(C)c1C	DAX1 inh-2 5.5, hgDAF12 agonist 19 | DAX1 inh confirm 4.5 | SF1 AF2mut Luc 2.9 | hgDAF12 conf 19 | LXR ag 2 inactive
CCOC(=O)CSc1nc2cc3c(cc2cc1C)OCO3	none
Cc1ccc(N=Nc2ccc3ccccc3c2O)cc1	none
CCN(CC)c1ccc(/C=N/NC(=O)OC)c(O)c1	none
O=c1c([N+](=O)[O-])c(Cl)c2ccccc2n1Cc1ccccc1	none (no result: DAX1 inh-1, DAX1 inh-2, SMARCA2 activ)
Cc1cc(C(=O)Nc2ccc(Br)cn2)sc1C	DAX1 inh-2 6.3, hcDAF12 agonist 5.8, hgDAF12 agonist 14 | DAX1 inh confirm 13 | SF1 AF2mut Luc 8.6 | hgDAF12 conf 18 | LXR ag 2 inactive
CCCCCCCCN1CCS(=O)(=O)N(Cc2ccccc2)C(C(=O)OC)C1 (configuration not stated)	none (no result: DAX1 inh-1)
COc1ccc2cc(C[C@@H]3CC[C@@H](CO)O3)ccc2c1	DAX1 inh-2 5.0, hgDAF12 agonist 15.2 | DAX1 inh confirm 8.1 | SF1 AF2mut Luc 5.4 | hgDAF12 conf 12.4 | LXR ag 2 inactive
COC(=O)c1cc2c(c3c4cc(C)ccc4n(S(=O)(=O)c4ccccc4)c13)C(=O)N(Cc1ccc(C(F)(F)F)cc1)C2	none (no result: DAX1 inh-1)
c1cncc(-c2nc(-c3ccco3)cs2)c1	none
Cc1csc(SCc2nnc(-c3ccccc3Br)o2)n1	DAX1 inh-2 6.5, hgDAF12 agonist 16 | DAX1 inh confirm 14 | SF1 AF2mut Luc 8.2 | hgDAF12 conf 17 | LXR ag 2 inactive
Cc1cc(OCCN2CCOCC2)ccc1[N+](=O)[O-]	none
Cc1cc(C)c2sc(NC(=O)C3=COCCO3)nc2c1	DAX1 inh-2 14.1, hcDAF12 agonist 10.5, hgDAF12 agonist 20.5 | DAX1 inh confirm 9.5 | SF1 AF2mut Luc 4.3 | LXR ag inactive | hcDAF12 ag inactive | hgDAF12 conf 16.7 | LXR ag 2 inactive
COc1ccc(C(=O)NNC(=S)Nc2ccccc2)cc1	DAX1 inh-2 10.1, hgDAF12 agonist 16.7 | DAX1 inh confirm 16.1 | SF1 AF2mut Luc 11.6 | hgDAF12 conf 14.8 | LXR ag 2 inactive
Cc1ccc2nc(-c3ccc(NC(=S)NC4CC(C)(C)NC(C)(C)C4)cc3)sc2c1	DAX1 inh-1 4.4, DAX1 inh-2 7.5, hgDAF12 agonist 19, SMARCA2 activ 13 | DAX1 inh confirm 12 | SF1 AF2mut Luc 10 | SMARCA2 act conf inactive | GAL4-VP16 Luc 16 | hgDAF12 conf 17 | LXR ag 2 inactive
COC(=O)[C@]12C[C@H](CC(=O)N3CCCC3)C(=O)N(Cc3ccccc3)C1=C[C@H](C1CCCC1)O[C@@H]2C	none (no result: DAX1 inh-1)
Cc1cc(Br)ccc1OCc1nnc(-c2ccccc2)o1	none (no result: DAX1 inh-1)
CCNC(=O)C1CCCN(Cc2ccc(OCc3ccccc3)cc2)CC1 (configuration not stated)	none (no result: DAX1 inh-1)
C/C(=N\NC(=O)c1sccc1C)c1ccncc1	ssDAF12 agonist 1.1, DAX1 inh-2 18.0, hcDAF12 agonist 9.1, hgDAF12 agonist 19.9, SMARCA2 activ 9.2 | DAX1 inh confirm 4.9 | SF1 AF2mut Luc 2.9 | SMARCA2 act conf 9.4 | GAL4-VP16 Luc 10.5 | LXR ag inactive | hcDAF12 ag inactive | hgDAF12 conf 13.6 | LXR ag 2 inactive
CCC(=O)Nc1cc2nn(-c3ccc(OC)cc3)nc2cc1C	DAX1 inh-1 5.5, DAX1 inh-2 5.1, hgDAF12 agonist 16 | DAX1 inh confirm 13 | SF1 AF2mut Luc 3.3 | hgDAF12 conf 14 | LXR ag 2 inactive
CC(C)c1ccc(NC(=O)c2csnn2)cc1	ssDAF12 agonist 1.1, DAX1 inh-2 4.7, hgDAF12 agonist 13 | DAX1 inh confirm 12 | SF1 AF2mut Luc 6.6 | hgDAF12 conf 13 | LXR ag 2 inactive
COCCN1Cc2cc(C(=O)OC)c3c(c2C1=O)c1cc(OC)ccc1n3S(=O)(=O)c1ccc(C)cc1	none (no result: DAX1 inh-1)
Cc1noc(C)c1C(=O)Nc1ccc(N(C)C)cc1	none
CCOc1cccc(C2C(C(=O)c3ccco3)=C(O)C(=O)N2c2nnc(C)s2)c1 (configuration not stated)	none

Compound activity deposited in PubChem by The Scripps Research Institute Molecular Screening Center.
